# In PubChem BioAssay AID588590 (National Center for Advancing Translational Sciences (NCATS), 2011):
# Where “and” joins values, the source holds several entries; their conditions need not be identical. Equal entries are not always repeated. In all, about 390,000 compounds went through this assay and about 4,000 (1%) were called active. Where a call stands in place of a potency, no number is given. Roughly 7% stayed inconclusive and do not appear here. The call rests on the fitted dose curve; in most records, active means well fitted inhibition curve with a large enough effect; inconclusive means small, poorly fitted or top-dose-only effect, or another doubt; inactive means no such curve, though single readings can be large or run the other way. Only a selection was taken, and actives are over-represented in it overall.
# Target: DNA polymerase iota (Homo sapiens) (UniProt Q9UNA4)
# Sequence (Q9UNA4 whole entry, looked up): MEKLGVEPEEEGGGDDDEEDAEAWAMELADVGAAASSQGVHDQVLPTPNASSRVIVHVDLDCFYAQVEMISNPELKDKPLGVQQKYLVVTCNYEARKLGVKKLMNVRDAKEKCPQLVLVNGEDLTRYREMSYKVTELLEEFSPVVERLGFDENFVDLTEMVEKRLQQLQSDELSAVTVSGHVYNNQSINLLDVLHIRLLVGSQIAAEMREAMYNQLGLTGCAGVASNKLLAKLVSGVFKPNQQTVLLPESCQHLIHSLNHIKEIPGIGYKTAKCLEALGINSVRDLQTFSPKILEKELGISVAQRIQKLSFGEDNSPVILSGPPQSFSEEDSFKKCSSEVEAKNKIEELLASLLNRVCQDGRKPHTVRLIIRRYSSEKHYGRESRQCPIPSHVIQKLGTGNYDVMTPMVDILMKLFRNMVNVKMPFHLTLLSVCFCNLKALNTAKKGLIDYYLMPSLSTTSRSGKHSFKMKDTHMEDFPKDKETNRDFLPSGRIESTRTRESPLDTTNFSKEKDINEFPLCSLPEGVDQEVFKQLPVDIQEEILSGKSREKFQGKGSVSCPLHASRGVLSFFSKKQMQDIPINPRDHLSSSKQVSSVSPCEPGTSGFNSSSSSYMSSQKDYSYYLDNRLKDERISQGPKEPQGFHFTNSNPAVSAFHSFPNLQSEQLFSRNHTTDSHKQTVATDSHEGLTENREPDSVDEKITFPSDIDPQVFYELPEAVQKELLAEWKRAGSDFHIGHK
# Test: qHTS for Inhibitors of Polymerase Iota
# Conditions: Pol iota fluorescent replication assay, 10 min; series mostly up to 115 µM
# Procedure, shortened: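 Pol iota at 10 nM preincubated 15 min with compounds at room temperature; reaction started with fluorescent substrate, 50 nM final. Fluorescence read kinetically at 0 and 10 min; buffer-only wells as negative control.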
# Potency means the concentration at half of the fitted maximal effect.
row,Structure (SMILES),Potency
1,O=C(CCCOc1ccccc1)NCc1ccco1,inactive
2,O=C1/C(=C\c2ccc([N+](=O)[O-])cc2)CS(=O)(=O)C/C1=C/c1ccc([N+](=O)[O-])cc1,11.2 µM (active)
3,CCc1ccccc1NC(=O)Cn1c(=O)n(-c2cccc(C)c2)c(=O)c2c1c1cc(OC)ccc1n2C,inactive
4,CC(/C=C/C1(O)C(C)CC(=O)CC1(C)C)OC1OC(CO)C(O)C(O)C1O (stereo not given),79.4 µM (active)
5,Cc1ccc(-c2nn3c(=O)cc(CN4CCN(C(=O)Nc5cccc(C(F)(F)F)c5)CC4)nc3s2)cc1,inactive
6,Cc1ccc(-c2ccnc3[nH]n(-c4ccccc4)c(=O)c23)cc1,inactive
7,O=c1ccc2c(-c3ccccc3S(=O)(=O)O)c3ccc(O)c(O)c3oc-2c1O,1.12 µM (active)
8,O=C(Nc1cccc(-c2nc3ccccc3o2)c1)c1cccc(Br)c1,inactive
9,c1ccc(-c2cc(-c3nnc4sc(-c5ccccn5)nn34)[nH]n2)cc1,25.1 µM (active)
10,CC(C)(C)C(=O)OCc1nc(-c2ccc(O)c(O)c2)cs1,31.6 µM (active)
11,Cc1c(NC(=O)C(C)(C)C)cccc1-c1nc2ccccc2s1,inactive
12,C[N+](C)(CCCCCC[N+](C)(C)CCCN1C(=O)c2cccc3cccc(c23)C1=O)CCCN1C(=O)c2cccc3cccc(c23)C1=O,2.24 µM (active) and 20 µM (active)
13,Cc1cccc(C(=O)Nc2ccc(S(=O)(=O)N3CCCCC3c3cccnc3)cc2)c1 (stereo not given),inactive
14,CN1CCN(C(=O)c2ccc(NS(=O)(=O)c3ccccc3)cc2)CC1,inactive
15,Cc1ccc(-c2nc(Cn3c(=O)cc(-c4ccccc4)c4c(C)nn(C)c43)c(C)o2)cc1,inactive
16,Cc1cc(C)c(-c2csc(NC(=O)CCCc3nc4ccccc4c(=O)[nH]3)n2)c(C)c1,inactive
17,CCn1cc(C(=O)NCc2ccc(C)cc2)c(=O)c2cc(S(=O)(=O)N3CCc4ccccc4C3)ccc21,inactive
18,O=C(NC1CC(=O)N(c2ccc(Cl)cc2)C1)C1CCCC1 (stereo not given),inactive
19,COc1ccc(CC(=O)n2nc(-c3cccnc3)nc2N)cc1,inactive
20,Cc1cc(=O)oc2c(C)c(OCC(=O)NCCN3CCOCC3)ccc12,inactive
21,CCc1ccc(NC(=O)CN2C(=O)CCSc3ccc(S(=O)(=O)N4CCCC4)cc32)cc1,inactive
22,COC(=O)c1ccccc1NS(=O)(=O)c1ccc2c(c1)CCCN2C(C)=O,inactive

row,Structure (SMILES),Potency
1,OC(CBr)C[n+]1cccc2cc(Br)ccc21 (stereo not given),inactive
2,COc1ccc(CCn2c3c(c(=O)[nH]c2=S)CN(C(C)C)CN3)cc1OC,inactive
3,CCc1cccc(C)c1NS(=O)(=O)c1ccc(-c2cc(C)no2)s1,inactive
4,CCc1cc2c(cc3c(=O)n(CC(=O)N4CCN(c5cc(Cl)ccc5C)CC4)nc(CC)n32)s1,inactive
5,COc1ccc(NC(=O)c2ccc3oc(=O)c(S(=O)(=O)c4ccc(F)cc4)cc3c2)c(OC)c1,inactive
6,CCOc1ccc(NC(=O)c2cc3c(=O)n(Cc4cccs4)ccc3nc2C)cc1,inactive
7,COc1ccccc1Nc1cc(C(=O)NCCCN(C)C2CCCCC2)c2ccccc2n1,inactive
8,CCOc1ccc(N(C)S(=O)(=O)c2cc(-c3cnc(C)o3)ccc2OC)cc1,inactive
9,CO[C@H]1O[C@@H]2O[C@@]3(C)CC[C@@H]4[C@@H](C)CC[C@@H]([C@H]1C)[C@@]24OO3,inactive
10,N#Cc1c(C(F)(F)F)cc(-c2cccs2)nc1N1CCCCC1,inactive
11,CC(C)(C)OC(=O)N1CCC(c2c(C(=O)Nc3ccc4c(c3)OCO4)cnn2-c2ccccc2)CC1,inactive
12,O=C(COC(=O)c1ccccc1O)NCc1ccco1,35.5 µM (active)
13,O=C(CN1CCSc2ccccc21)N1CCN(c2ccccc2)CC1,inactive
14,Cc1ccc(/C=C(\C#N)C(=O)Nc2cc(C)ccc2C)cc1,inactive
15,COc1ccc(-c2[nH]c3c(c2-c2c(-n4cccc4)n(C)c(=O)n(C)c2=O)c(=O)n(C)c(=O)n3C)cc1,inactive
16,O=C(CN1C(=O)COc2ccccc21)Nc1ccc(F)cc1,inactive
17,O=C(NCCCO)C(=O)Nc1c2c(nn1-c1ccccc1)CSC2,inactive
18,C=C(C)C(=O)O[C@H]1C/C(C)=C\C(=O)/C=C(\C)[C@H](O)[C@@H]2OC(=O)C(=C)[C@@H]21,35.5 µM (active)
19,CCOc1cc(-c2nnc(SCC(=O)NC3CCCCC3)nc2-c2ccc(OC)c(OCC)c2)ccc1OC,inactive
20,COc1ccc(NC(=O)c2sc(N3CCOCC3)nc2-c2ccccc2)c(OC)c1,inactive
21,COc1ccc(C2(Nc3cccc(F)c3)C(=O)c3ccccc3C2=O)cc1,inactive
22,CCOc1ccccc1NC(=O)Cc1cccs1,44.7 µM (active)

row,Structure (SMILES),Potency
1,Cc1ccc(S(=O)(=O)N2CCCc3cc(NS(=O)(=O)c4cc(C)ccc4C)ccc32)cc1,inactive
2,Cc1nc2ccc(S(=O)(=O)NC(C(=O)NCc3ccccc3Cl)C(C)C)cc2s1 (stereo not given),inactive
3,COc1ccccc1-c1cc2nc(C)c(CCC(=O)NC3CCCCC3)c(C)n2n1,inactive
4,CC(C)c1ccc(Nc2nnc(SCC(=O)c3nnc(-c4ccccc4)o3)s2)cc1,22.4 µM (active)
5,COc1cc2nc(N3CCCN(C)CC3)nc(NC(C)C)c2cc1OC,inactive
6,COc1ccc(CCN2C(=O)c3oc4cc(C)cc(C)c4c(=O)c3C2c2ccccc2F)cc1OC (stereo not given),inactive
7,Cc1cccc(CCNC(=O)c2ccc3c(c2)nc2n3CCC(C)C2)c1 (stereo not given),inactive
8,CC1(C)Cc2ccccc2-c2c[nH]c(=O)n21,inactive
9,Cc1ccc(-n2c(=O)c3cccnc3n2CC(=O)NCc2ccc(F)cc2)cc1C,inactive
10,C=CC1C(OC2OC(CO)C(O)C(O)C2O)OC=C(C(=O)OC)C1CC1CC(=O)CC(CC(=O)CCc2ccc(O)cc2)O1 (stereo not given),inactive
11,O=C(Cc1ccccc1)Nc1cccc(C(=O)N/N=C/c2ccco2)c1,inactive
12,COc1ccc(CNC(=O)CCC(=O)Nc2nnc(C(C)C)s2)cc1,inactive
13,Cc1cc(NC(=O)CSc2ncc(C(=O)Nc3ccc(Cl)cc3)c(=O)n2C)no1,inactive
14,CCOC(=O)c1c(NC(=O)Cc2coc3ccc(CC)cc23)sc2c1CCC2,inactive
15,CCOC(=O)c1c(C)[nH]c2c1-c1ccccc1C(=O)C2=O,1.41 µM (active)
16,SCc1nc2ccc(Cl)cc2[nH]1,inactive
17,S=c1[nH]nc(-c2cc(-c3ccccc3)n[nH]2)n1/N=C/c1c2ccccc2cc2ccccc12,20 µM (active)
18,O=C(O)c1ccc(/C=C2\SC(=S)N(NC(=O)c3ccc(Br)cc3)C2=O)cc1,22.4 µM (active)
19,COc1ccc(NC(=O)CSc2nc3ccccc3n2CC(=O)N2CCCCC2C)cc1 (stereo not given),inactive
20,CCCc1nc2sc3c(c2c(=O)n1NC(=O)CCCl)CCCC3,inactive
21,CC1CCN(S(=O)(=O)c2ccc3c(ccn3CCC(=O)NCc3ccc(N(C)C)cc3)c2)CC1,inactive
